Experimental findings from PubChem BioAssay (Tox21) are described below.

Records with an inconclusive call do not appear. A call without a number means that no potency is given here. Values without a mark were called inactive. The source made the active and inactive calls. Calls come from the whole dose curve; as a rule, active = well fitted cell-killing curve with a large enough effect in the repeat runs; inconclusive = weak or mixed curves, or effect the other way; inactive = flat fitted curve, though single readings scatter.

The assay in a line: qHTS assay to identify small molecule antagonists of the constitutive androstane receptor (CAR) signaling pathway - cell viability counter screen (AID 1224837). Note: nearly all actives have a fitted effect of over 45% in size. The note with it: HepG2-CYP2B6-hCAR viability, CellTiter-Fluor, 23 h, co-treated with 50 nM CITCO; series mostly up to 92.4 µM. An excerpt: National Center for Advancing Translational Sciences [NCATS]
NIH Chemical Genomics Center [NCGC]
U.S. Environmental Protection Agency [EPA]
National Institutes of Environmental Health Sciences [NIEHS]
National Toxicology Program [NTP]
U.S. Food and Drug Administration [FDA]
The constitutive androstane receptor (CAR) is a nuclear receptor which regulates multiple drug metabolizing enzymes (DMEs) and transporters. Activating CAR will generally increase the transcription and subsequent translation of CYP2B6 and CYP3A4. These two DMEs represent about 50% of the drug metabolizing potential in the body. When CAR is deactivated, the metabolizing potential in the body will decrease, subsequently increasing the toxicity in the body or lowering the therapeutic potential of a pro-drug. Recently, there have also been studies performed indicating CARs role in energy metabolism and cancer therapy. Therefore, inhibiting CARs activity could have a potential effect on diabetes and cancer. Identifying environmental toxins and compounds which modulate CAR, through the use of the Tox21 10K compound collection, will be an important step in determining the toxicity and potential therapeutic effects these factors will have on the human body. To differentiate true CAR antagonists from cytotoxic substances, the assay is multiplexed with a cell viability assay.
Tox21 Assay Protocol Summary:
A double-stable (hCAR and CYP2B6-2.2kb) transfected cell line, derived from human hepatoma (HepG2) cells, was utilized for the duration of the quantitative high-throughput screens. The HepG2-CYP2B6-hCAR cells were dispensed at 2500 cells/4 uL/well in 1536-well white solid bottom plates using a Multidrop Combi. After the assay plates were incubated at 37 C/5% CO2 for 4 hrs, 23 nL of compounds at 15 concentrations (from 5-48 columns) or positive control (from 1 to 4 columns) were transferred to the assay plates using a Pintool station. One uL of CITCO (final concentration = 50 nM) was added, using a Flying Reagent Dispenser, inside each well. After a 23 hr incubation period at 37 C/5% CO2, 1 uL of CellTiter-Fluor reagent was added into each well of the assay plates using a Flying Reagent Dispenser. The fluorescence intensity in the plates was then measured using a ViewLux plate reader.
In general terms: In qHTS, concentration-response curves come from the screen itself.
As to `Nc1c(Br)cc([N+](=O)[O-])cc1[N+](=O)[O-]`, the Potency result was “inactive”.
On the same count and under the same terms, the result for `COP(=S)(OC)Oc1ccc(S(N)(=O)=O)cc1` reads “inactive”.
On the same count and under the same terms, under `CCC(Cl)[N+](=O)[O-]` (stereo not given) stands “inactive”; under `Nc1ccccc1Cl`, “inactive”; under `Cc1ccccc1CO[C@@H]1C[C@@]2(C(C)C)CC[C@]1(C)O2`, “inactive”.
Same read-out and setting: under `CCOP(=S)(OCC)Oc1ncn(-c2ccccc2)n1` stands “inactive”; under `N#CCCC#N`, “inactive”.
With `ClC(Cl)C(Cl)Cl`, the Potency entry was “inactive”.
The same measure, in the same setting: the result for `COCC(=O)N(c1c(C)cccc1C)N1CCOC1=O` reads “inactive”; that for `Cc1cnc[nH]1`, “inactive”; that for `O=c1oc2ccccc2c(O)c1C1CCCc2ccccc21` (stereo not given), “inactive”.
The same measure, in the same setting: under `COc1cc(OC)nc(NC(=O)NS(=O)(=O)c2ncccc2C(=O)N(C)C)n1` stands “inactive”; under `OC(c1ccc(F)cc1)(c1cncnc1)c1ccccc1Cl` (stereo not given), “inactive”.
For the compound `O=C1CN2CCOC2(c2ccccc2Cl)c2cc(Cl)ccc2N1` (stereo not given), the Potency entry is “inactive”.
On the same count and under the same terms, under `CC(C)(C)C(=O)C(Oc1ccc(Cl)cc1)n1cncn1` (stereo not given) stands “inactive”; under `CNC(=O)Oc1c(C(C)(C)C)cc(C)cc1C(C)(C)C`, “inactive”.
The same measure, in the same setting: under `CCS(=O)(=O)CCSP(=O)(OC)OC` stands “inactive”; under `C[C@]12CC[C@H]3[C@@H](CCC4=CC(=O)CC[C@@]43C)[C@@H]1CC[C@@H]2C(=O)O`, “inactive”; under `CCCCc1c(C)nc(NCC)[nH]c1=O`, “inactive”.
The same measure, in the same setting: under `O=C1OC(c2ccc(O)c(S(=O)(=O)O)c2)(c2ccc(O)c(S(=O)(=O)O)c2)c2c(Br)c(Br)c(Br)c(Br)c21` stands “inactive”; under `[O]=[Cd]`, “inactive”.
With `Nc1n[nH]c(N)n1`, the Potency entry was “inactive”.
On the same count and under the same terms, under `c1coc(-c2nc3ccccc3[nH]2)c1` stands “inactive”.
Same read-out and setting: under `Cc1cc(C)nc(Nc2ccccc2)n1` stands “inactive”; under `COC(=O)c1ccccc1S(=O)(=O)NC(=O)Nc1nc(C)cc(C)n1`, “inactive”; under `O=C(CCN1CC1)OCC(CO)(COC(=O)CCN1CC1)COC(=O)CCN1CC1`, “inactive”.
On the same count and under the same terms, the result for `COc1ccc(C(=O)N2CCCC2=O)cc1` reads “inactive”; that for `O=C(N[C@H]1CN2CCC1CC2)c1cc2ccoc2cn1`, “inactive”; that for `O=NN1CCCCC1`, “inactive”.
On to `O=S(=O)(O)C(F)(F)C(F)(F)C(F)(F)C(F)(F)C(F)(F)C(F)(F)F`, for which the Potency result is “inactive”.
Still for that read-out and setting: the result for `ClC(Cl)Br` reads “inactive”; that for `CC1=C(C(=O)Nc2ccccc2)S(=O)(=O)CCO1`, “inactive”.
Still for that read-out and setting: under `NC1=NC(=O)C(c2ccccc2)O1` (stereo not given) stands “inactive”; under `CCC#N`, “inactive”; under `CCS(=O)(=O)C(C)(C)S(=O)(=O)CC`, “inactive”.
On the same count and under the same terms, the result for `CCN(CC)c1nc(C)cc(OP(=S)(OC)OC)n1` reads “inactive”; that for `O=[N+]([O-])c1ccc2c3c(cccc13)CC2`, “inactive”.
Regarding `CC1=C(C(=O)O)N2C(=O)[C@@H](N)[C@H]2SC1`, the activity change, negative = cytotoxicity is 0.992% [at 19 µM].
With `CCOP(=O)(N=C1SCCS1)OCC`, the Potency entry is “inactive”.
The same measure, in the same setting: the result for `CCCSC(=O)N(CCC)CCC` reads “inactive”.
